In PubChem BioAssay AID488909 (Broad Institute, 2010) one finds outcome data, which are given here for four molecules.

Structures are written as SMILES. Entries with a potency or affinity are not part of this list. Results filed as inconclusive are left out. The source made the active and inactive calls.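 How the source made its calls: active means fluorescence drops, meaning less fungal growth, with half-maximal dose at most ten times the top valid tested dose; inconclusive means flat curve with 30 to 70% inhibition, or poor fit; inactive means the rest, including compounds that raise the signal.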

The test in a line: growth inhibition of azole-resistant C. albicans, dose response, CaCi-8 strain, Alamar Blue, dry powder, set 2 (AID 488909). Particulars: C. albicans CaCi-8 + fluconazole, 48 h; series mostly up to 26 µM.
In the case of `COCCC(=O)N1CCN(c2ccnc3cc(Cl)ccc23)CC1`, the outcome was inactive.

On to `N#Cc1ccc(N2CCN(C(=O)c3ccc(Cl)cc3)CC2)nc1`, for which the outcome was inactive. As for `Clc1ccc2c(N3CCNCC3)ccnc2c1`, the entry is “inactive”; as for `Cc1cc(N2CCN(C(=O)c3ccc(Cl)cc3)CC2)c2ccccc2n1`, “inactive”.
